The supplement of paper PMC12067926

Experiments:
Assay in all cases: relative growth (AUC of 72 h growth curve relative to DMSO control, dAUC) (ratio); higher = more growth (less inhibition), active = hit call of the paper
Settings in all cases: 20 µM;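 active = growth AUC significantly below the DMSO wells by Dunnett test; inactive = the rest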
[1] = system: Aeromonas 1 (Aeromonas sp. AE235)
Outline: (§1)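 Isolates from Icelandic stream sediments and Silwood Park soil, along with whole sediment communities, were grown in Luria–Bertani medium to carrying capacity and diluted 1:100 into 96-well plates with each chemical at 20 µM (1% DMSO). A600 was measured hourly for 72 h, and values were averaged over three biological replicates. Relative growth (dAUC) is the spline-integrated growth-curve area over the mean of the DMSO controls.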

[2] = system: Aeromonas 2 (Aeromonas sobria)
Outline: as §1

[3] = system: Aeromonas 3 (Aeromonas popoffii)
Outline: as §1

[4] = system: Argrobacterium 1 (Agrobacterium sp.)
Outline: as §1

[5] = system: Arthrobacter 1 (Arthrobacter humicola)
Outline: as §1

[6] = system: Arthrobacter 2 (Arthrobacter humicola)
Outline: as §1

[7] = system: Arthrobacter 3 (Arthrobacter sp.)
Outline: as §1

[8] = system: Community 10
Outline: as §1

[9] = system: Community 4
Outline: as §1

[10] = system: Community 6
Outline: as §1

[11] = system: Community 7
Outline: as §1

[12] = system: Community 8
Outline: as §1

[13] = system: Community 9
Outline: as §1

[14] = system: Flavobacterium 1 (Flavobacterium glaciei)
Outline: as §1

[15] = system: Flavobacterium 2 (Flavobacterium succinicans)
Outline: as §1

[16] = system: Hymenobacter 1 (Hymenobacter glaciei)
Outline: as §1

[17] = system: Microbacterium 1 (Microbacterium arborescens)
Outline: as §1

[18] = system: Neobacillus 1 (Neobacillus soli)
Outline: as §1

[19] = system: Oryzobacter 1 (Oryzobacter terrae)
Outline: as §1

[20] = system: Paenibacillus 1 (Paenibacillus castaneae)
Outline: as §1

Measured: relative growth

CO/C=C(/C(=O)OC)c1ccccc1COc1cccc(C(F)(F)F)n1
inactive: [1] 0.992 | [2] 0.905 | [3] 0.97 | [4] 1.06 | [5] 0.923 | [6] 0.886 | [7] 1.02 | [8] 0.887 | [9] 0.935 | [10] 0.929 | [11] 1.04 | [12] 1 | [13] 0.987 | [14] 0.911 | [15] 0.962 | [16] 1.06 | [17] 0.997 | [18] 1.01 | [19] 0.944 | [20] 1.01

CCCC(Cn1cncn1)c1ccc(Cl)cc1Cl (stereo not given)
inactive: [1] 0.932 | [2] 0.996 | [3] 1.01 | [4] 1.15 | [5] 1 | [6] 1.02 | [7] 0.987 | [8] 0.973 | [9] 1.11 | [10] 1.06 | [11] 0.902 | [12] 1.09 | [13] 1.12 | [14] 1.07 | [15] 0.966 | [16] 0.877 | [17] 0.99 | [18] 1.09 | [19] 1.05 | [20] 1.06

CC1(C)C(C=C(Cl)Cl)C1C(=O)OCc1cccc(Oc2ccccc2)c1 (stereo not given)
inactive: [1] 1.03 | [2] 0.961 | [3] 0.99 | [4] 1.04 | [5] 1.12 | [6] 0.851 | [7] 0.987 | [8] 0.824 | [9] 0.922 | [10] 0.94 | [11] 1.08 | [12] 0.975 | [13] 0.932 | [14] 0.977 | [15] 0.958 | [16] 0.989 | [17] 0.987 | [18] 1.05 | [19] 1.14 | [20] 0.894

CCSC(C)CC1CC(=O)C(/C(CC)=N/OC/C=C/Cl)=C(O)C1 (mixture of isomers)
inactive: [1] 0.981 | [2] 0.969 | [3] 0.986 | [4] 1.01 | [5] 0.93 | [6] 0.987 | [7] 0.986 | [8] 0.965 | [9] 1.09 | [10] 1.01 | [11] 1.02 | [12] 1 | [13] 1.12 | [14] 1 | [15] 0.981 | [16] 0.951 | [17] 1.03 | [18] 1.05 | [19] 1.03 | [20] 0.995

CCCCC(C#N)(Cn1cncn1)c1ccc(Cl)cc1 (stereo not given)
inactive: [1] 0.946 | [2] 0.901 | [3] 0.979 | [4] 1.07 | [5] 0.975 | [6] 0.849 | [7] 0.841 | [8] 0.956 | [9] 0.921 | [10] 0.931 | [11] 0.991 | [12] 0.904 | [13] 0.937 | [14] 0.856 | [15] 0.885 | [16] 0.912 | [17] 0.925 | [18] 0.942 | [19] 1.12 | [20] 0.97

COc1cc(C)c(C(=O)c2c(OC)ccc(Br)c2C)c(OC)c1OC
inactive: [1] 1.07 | [2] 1.03 | [3] 1.1 | [4] 1.04 | [5] 1.15 | [6] 0.768 | [7] 0.949 | [8] 0.986 | [9] 1.1 | [10] 1.05 | [11] 0.987 | [12] 1.08 | [13] 1.12 | [14] 0.992 | [15] 1.02 | [16] 1.16 | [17] 1.03 | [18] 1.06 | [19] 1.07 | [20] 0.965

C[N+](C)(C)CCCl
inactive: [1] 0.996 | [2] 0.944 | [3] 0.977 | [4] 1.01 | [5] 1.05 | [6] 1 | [7] 0.987 | [8] 0.819 | [9] 0.978 | [10] 0.92 | [11] 0.749 | [12] 0.988 | [13] 1.01 | [14] 1.09 | [15] 0.996 | [16] 0.977 | [17] 0.994 | [18] 0.993 | [19] 1.05 | [20] 0.97

N#Cc1cc(Br)c(O)c(Br)c1
active: [19] 0.742
inactive: [1] 0.985 | [2] 0.899 | [3] 1.01 | [4] 1.03 | [5] 0.984 | [6] 0.827 | [7] 1.02 | [8] 0.931 | [9] 1.08 | [10] 1.05 | [11] 1.07 | [12] 1.05 | [13] 1.08 | [14] 1.02 | [15] 0.951 | [16] 0.861 | [17] 1.05 | [18] 0.842 | [20] 1.16

N#CCNC(=O)c1cnccc1C(F)(F)F
inactive: [1] 1.01 | [2] 0.97 | [3] 1.03 | [4] 0.992 | [5] 0.965 | [6] 0.882 | [7] 0.96 | [8] 0.928 | [9] 0.954 | [10] 0.919 | [11] 1.01 | [12] 0.986 | [13] 0.902 | [14] 0.973 | [15] 0.944 | [16] 0.973 | [17] 1.01 | [18] 0.935 | [19] 1.09 | [20] 0.935

CC(C)N(C(=O)COc1nnc(C(F)(F)F)s1)c1ccc(F)cc1
inactive: [1] 1.04 | [2] 0.994 | [3] 0.973 | [4] 1.02 | [5] 1.05 | [6] 0.894 | [7] 1.02 | [8] 0.763 | [9] 1.04 | [10] 0.92 | [11] 1.13 | [12] 1.02 | [13] 0.986 | [14] 1.01 | [15] 0.927 | [16] 0.849 | [17] 1.04 | [18] 0.965 | [19] 1.16 | [20] 0.899

CC[C@H](C)[C@H]1O[C@]2(C=C[C@@H]1C)C[C@@H]1C[C@@H](C/C=C(\C)[C@@H](O[C@H]3C[C@H](OC)[C@@H](O[C@H]4C[C@H](OC)[C@@H](O)[C@H](C)O4)[C@H](C)O3)[C@@H](C)/C=C/C=C3\CO[C@@H]4[C@H](O)C(C)=C[C@@H](C(=O)O1)[C@]34O)O2.CO[C@H]1C[C@H](O[C@H]2[C@H](C)O[C@@H](O[C@@H]3/C(C)=C/C[C@@H]4C[C@@H](C[C@]5(C=C[C@H](C)[C@@H](C(C)C)O5)O4)OC(=O)[C@@H]4C=C(C)[C@@H](O)[C@H]5OC/C(=C\C=C\[C@@H]3C)[C@]54O)C[C@@H]2OC)O[C@@H](C)[C@@H]1O
inactive: [1] 0.949 | [2] 0.927 | [3] 1.06 | [4] 1.11 | [8] 0.898 | [9] 0.808 | [11] 1.17 | [12] 0.963 | [15] 0.975 | [16] 0.9 | [17] 0.963 | [18] 0.893
active: [5] 0.181 | [6] 0.00817 | [7] 0.16 | [10] 0.662 | [13] 0.624 | [14] 0.139 | [19] 0.286 | [20] 0.317

CCc1cccc(C)c1N(C(=O)CCl)[C@@H](C)COC
inactive: [1] 1.01 | [2] 0.962 | [3] 0.992 | [4] 1 | [5] 1.08 | [6] 0.89 | [7] 1.02 | [8] 0.929 | [9] 1.01 | [10] 0.968 | [11] 1.12 | [12] 1.05 | [13] 0.948 | [14] 0.984 | [15] 0.967 | [16] 1.04 | [17] 1.04 | [18] 0.981 | [19] 1.06 | [20] 0.974

N#CC(CCc1ccc(Cl)cc1)(Cn1cncn1)c1ccccc1 (stereo not given)
active: [6] 0.555 | [7] 0.666
inactive: [1] 0.938 | [2] 0.936 | [3] 1.01 | [4] 0.968 | [5] 0.81 | [8] 1.09 | [9] 0.946 | [10] 0.958 | [11] 0.96 | [12] 0.951 | [13] 0.939 | [14] 0.846 | [15] 0.856 | [16] 0.861 | [17] 0.909 | [18] 0.905 | [19] 1.02 | [20] 0.947

CNC(=O)Oc1cccc(/N=C/N(C)C)c1
inactive: [1] 1 | [2] 0.973 | [3] 0.975 | [4] 0.977 | [5] 0.93 | [6] 0.951 | [7] 1.1 | [8] 0.8 | [9] 0.984 | [10] 0.995 | [11] 1.15 | [12] 1.03 | [13] 1.07 | [14] 0.984 | [15] 0.99 | [16] 0.815 | [17] 1.02 | [18] 0.97 | [19] 1.05 | [20] 0.96

Cc1cc(C)c(C2=C(OC(=O)CC(C)(C)C)C3(CCCC3)OC2=O)c(C)c1
active: [14] 0.346
inactive: [1] 1.09 | [2] 0.978 | [3] 1.05 | [4] 1.11 | [5] 0.927 | [6] 0.864 | [7] 0.789 | [8] 0.848 | [9] 1.19 | [10] 0.917 | [11] 0.932 | [12] 1.08 | [13] 1.03 | [15] 0.981 | [16] 0.896 | [17] 1.02 | [18] 1.01 | [19] 1.16 | [20] 0.994

CCc1cc(C)cc(CC)c1-c1c(OC(=O)C(C)(C)C)n2n(c1=O)CCOCC2
inactive: [1] 0.987 | [2] 0.978 | [3] 1.02 | [4] 0.957 | [5] 1.01 | [6] 0.873 | [7] 0.917 | [8] 0.925 | [9] 0.852 | [10] 0.906 | [11] 1.05 | [12] 0.968 | [13] 0.884 | [14] 1.02 | [15] 0.943 | [16] 0.947 | [17] 1.03 | [18] 0.861 | [19] 1.01 | [20] 0.956
